The list is not random: actives were taken first. Their share in the collection is about 4.1%.
GBA activity – alters purified human glucocerebrosidase activity; purified enzyme, resorufin glucoside fluorescence (screen aimed at inhibitors), 20 min; 48,000 compounds, 1.1% hits; P04062; Potency, µM; AID 360; in the data active means potency below about 15 µM; inconclusive means mostly about 16 µM to 33 µM;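 further: the screen sought inhibitors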
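Normal human glucocerebrosidase (0.2 nM final) was assayed with resorufin β-D-glucopyranoside (30 uM final) in 50mM citric acid/KH2PO4, 10mM sodium taurocholate, 0.01% tween-20, pH 5.9. Compounds were titrated; fluorescence (Ex 548, Em 600) read after 20 min at RT.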
Ub-GFP proteasome – ubiquitin-GFP accumulation via proteasome inhibition; 67,000 tested, under 10 active; Potency, µM (series often up to 45.9 µM), for the others: top-dose activation (GFP accumulation), actives largely listed as activators; Ubiquitin-GFP reporter cells, proteasome inhibition, GFP fluorescence; response scale: untreated = 0%, 10 µM MG-132 = 100%; active means well fitted activation curve with a large enough effect, not every such curve was filed as active; inconclusive means small, poorly fitted or top-dose-only effect, or another doubt; inactive means no such curve, though single readings can be large or run the other way
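U2OS cells stably expressing ubiquitin(G76V)-GFP, seeded overnight in 0.5% FBS medium, were exposed to compounds (qHTS, 46 uM to 2.9 nM) for 4 hr at 37 °C. GFP-positive cells were counted by laser cytometry (488 ex/515 em), normalized between basal and 10 uM MG-132.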
PK Bst – modulators of Bacillus stearothermophilus pyruvate kinase; purified pyruvate kinase, luminescence ATP production; ribose 5-phosphate activator present at AC10; Potency, µM; 51,000 compounds, 1.2% hits; AID 361; in the data active means potency below about 11 µM; inconclusive means mostly about 12 µM to 25 µM;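 the screen sought inhibitors and activators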;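 further: scaled between full activation by ribose 5 phosphate and full inhibition by luteolin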
TSHR agonist – TSH receptor (human) agonism; 73,000 compounds, 0.48% hits; P16473; Potency, µM (series often up to 57.1 µM), inactives show at the top dose activation, hits mostly activators; AID 926; HEK293-CNG-TSHR cells (CNG channel as cAMP sensor), membrane potential dye, cAMP; active means well fitted activation curve with a large enough effect in the main read-out, with a control signal flat, not every such curve was filed as active; inconclusive means small, poorly fitted or top-dose-only effect, or a change in a side signal; inactive means no such curve, though single readings can be large or run the other way; % of control where 0% means no effect;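 further: the control signal comes from parental cells without the receptor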
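HEK 293 cells stably expressing TSHR and a modified CNG channel, with CNG-only parental cells as counterscreen, were preloaded 60 min at room temperature with membrane potential dye containing 100 uM RO 20-1724. Compound exposure was 30 min, and depolarization was read as fluorescence at 590 nm.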
HEK293 cAMP ctrl – parental HEK293 cAMP activation (counter-screen); parental HEK293 CNG cAMP sensor, membrane potential fluorescence; Potency, µM (highest dose often 57.1 µM), for inactives: at the highest dose activation, most hits filed as activators; 73,000 compounds, 2.5% hits; further: % of control where 0% means no effect; nearly all actives have a fitted effect of over 55% in size
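Counterscreen for endogenous-receptor signalling: CNG-channel HEK 293 cells report cAMP rise by membrane depolarization. After 60 min dye equilibration with 100 uM RO 20-1724, compounds incubated 30 min before bottom-read fluorescence at 590 nm.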
USP2a inh – inhibitors of human ubiquitin-specific protease USP2a | O75604 | USP2a enzymatic assay, qHTS inhibition | Potency, µM (titrated, usually from 38.3 µM), inactives show at the highest dose activity change, negative = inhibition, actives largely listed as inhibitors | 60,000 compounds, 0.1% hits | AID 927; further: nearly all actives have a fitted effect of over 60% in size
Target sequence (O75604 whole entry, looked up): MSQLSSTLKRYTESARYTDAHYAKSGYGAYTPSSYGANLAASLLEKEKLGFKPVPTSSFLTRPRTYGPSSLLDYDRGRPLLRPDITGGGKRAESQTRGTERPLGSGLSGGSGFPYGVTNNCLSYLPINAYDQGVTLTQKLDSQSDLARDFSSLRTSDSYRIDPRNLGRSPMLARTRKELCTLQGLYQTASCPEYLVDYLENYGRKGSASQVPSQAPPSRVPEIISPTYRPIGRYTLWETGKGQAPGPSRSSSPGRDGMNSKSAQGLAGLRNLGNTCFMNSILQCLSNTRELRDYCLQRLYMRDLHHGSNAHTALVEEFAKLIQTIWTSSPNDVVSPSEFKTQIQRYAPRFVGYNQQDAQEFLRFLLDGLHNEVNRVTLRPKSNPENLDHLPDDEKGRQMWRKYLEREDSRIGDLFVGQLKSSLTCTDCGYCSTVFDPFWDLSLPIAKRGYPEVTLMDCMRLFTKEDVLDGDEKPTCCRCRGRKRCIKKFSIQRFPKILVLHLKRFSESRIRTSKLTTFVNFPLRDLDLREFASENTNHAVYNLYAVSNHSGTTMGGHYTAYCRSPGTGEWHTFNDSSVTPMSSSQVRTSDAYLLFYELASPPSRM
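Inhibition is measured in a cell-free coupled assay with 20 nM USP2 core, 20 nM Ub-PLA2 and 20 uM NBD C6-HPC, 2.5 h incubation. Activity normalized to NEM control.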
* = called active by the depositor; i = inactive; ? = inconclusive; . = no result given; [ ] = remark or other dose. Unless noted, the call rests on the fitted dose curve; in most records, active means well fitted curve in the direction sought with a large enough effect; inconclusive means small, poorly fitted or top-dose-only effect, or another doubt; inactive means no such curve, though single readings can be large; an effect the other way counts as inactive or inconclusive. Potency means the concentration at half of the fitted maximal effect.

SMILES | GBA activity | Ub-GFP proteasome | PK Bst | TSHR agonist | HEK293 cAMP ctrl | USP2a inh
O=C(CSc1nnc(-c2ccc(Cl)cc2)n1Cc1ccco1)c1cccs1 | ? | -2% | >57 | ? | 16µM* | 34%
Cc1nn(C(=O)c2cccnc2)c(C)c1C | >77 | 19% | >57 | ? | 6.3µM* | -3%
COc1cccc(C(=O)Nc2cc(NC(=O)c3ccco3)ccc2OC)c1 | >77 | -3% | >57 | 11% | 7% | 8%
c1ccc(-c2cccc(-c3ccccn3)n2)nc1 | >77 | 0% | >11 | -1% | -4% | 2%
O=C(Nc1cccc2cccnc12)[C@@H]1[C@@H](C(=O)O)[C@H]2CC[C@@H]1O2 | . | -5%[9.17 µM] | . | 0%[11.4 µM] | 3%[11.4 µM] | .
CCCOc1ccccc1-c1nc2n[nH]nc2c(=O)[nH]1 | . | 3% | . | 17% | -2% | 10µM*
Cc1noc(C)c1-c1nc(NCc2ccccc2)c2ccccc2n1 | . | 5% | . | ? | 25µM* | 44%
COc1ccc(-n2nc(C(=O)N3CCN(Cc4ccc5c(c4)OCO5)CC3)c3ccccc3c2=O)cc1 | >77 | 5% | >57 | 1%[11.4 µM] | 6% | 25%
COC(=O)[C@@]1(C)C=C[C@@H](Cc2ccccc2)N1C | . | . | . | ? | 20µM* | .
COc1cccc(OCCSc2nnc3sc4ccccc4n23)c1 | >77 | -3% | . | ? | 16µM* | 7%
Cc1cccc(OCC(=O)Nc2ccccc2N2CCN(C(=O)C(C)C)CC2)c1C | >77 | -1% | >57 | ? | 1.6µM* | 12%
N=C1Sc2ccccc2C2=NCCCN12 | . | 3% | . | 0% | 3% | -4%
CC(C)(C)CC(C)(C)c1ccc(O)c(Cc2ccc(Cl)cc2Cl)c1 | . | . | . | . | . | 10µM*
CC(=O)Nc1ccc2c(c1)C(=Nc1ccc(C(=O)O)cc1)c1ccccc1-2 | . | -3%[9.17 µM] | . | -1%[11.4 µM] | -6%[11.4 µM] | .
O=C(Nc1cccc(-c2nnc(-c3ccccc3)o2)c1)C1CCCCC1 | >77 | -1% | >57 | ? | ? | 31%
CCCOc1ccc(Cn2c(=O)oc3ccc(C)cc32)cc1OC | >77 | 3% | >57 | ? | ? | -13%
CC(=O)[C@@H](C)CCO[C@@]1(C)OCC[C@@H]1C | . | -8%[9.17 µM] | . | -2%[11.4 µM] | -11%[11.4 µM] | .
CCC(=O)Nc1cc2nn(-c3ccc(OC)cc3)nc2cc1C | >77 | -3% | 3.4* | -5% | 6% | -3%
COc1ccccc1OCC(=O)Nc1cccc(-c2nc3ccccc3o2)c1 | >77 | -3% | >57 | ? | 25µM* | 30%
On1onc2c3cc(-c4ccccc4)nc3ccc21 | 15* | 19% | i | -39% | -28% | -10%
Cc1ccc(C)n1-n1c(C)nc2sc(-c3ccccc3)cc2c1=O | . | -5%[9.17 µM] | . | ? | 3.2µM* | 10%[7.66 µM]
Cc1cc(Cl)ccc1OCc1nc(-c2ccc(O)cc2)n[nH]1 | ? | 5% | . | 8% | -3% | 7%
O=C(Nc1nc(-c2ccc(Cl)s2)cs1)c1cccs1 | i | . | ? | ? | 25µM* | 22%
Cc1c2c(nc3c(C)cccc13)OC(C)C2 (centres undefined) | >77 | -8% | >57 | ? | 25µM* | .
CCCNC(=O)OC[C@@H]1O[C@H](CCO/N=C(\C)CCC(=O)OC[C@@H]2O[C@H](c3ccccc3)C=C[C@@H]2Oc2ccc(OC)cc2)C=C[C@@H]1Oc1ccc(OC)cc1 | . | . | . | -1%[11.4 µM] | -7%[11.4 µM] | .
SMILES | GBA activity | Ub-GFP proteasome | PK Bst | TSHR agonist | HEK293 cAMP ctrl | USP2a inh
Cc1nc2nc(-c3ccccc3)cn2nc1C | >77 | 5% | i | ? | ? | -3%
O=c1c(-c2cc(F)cc(F)c2)nc2cnc(N3CCNCC3)nc2n1-c1ccccc1 | . | 4% | . | -8% | -8% | 109%
CN=C(NC#N)Nc1ccc(C2=NNC(=O)C[C@@H]2C)cc1 | . | 0% | . | . | 6% | 3%
COc1ccc(-c2nnc(SCc3nnc(-c4ccc(Cl)cc4)o3)n2-c2ccccc2)cc1 | . | -3% | . | ? | 16µM* | 45%
O=C(Nc1cccc(C(F)(F)F)c1)c1cc(-c2cccs2)on1 | 4.8* | -6% | >57 | -1% | 15% | -2%
Nc1ccc(S(=O)(=O)NCCS(=O)(=O)O)cc1 | . | -7%[9.17 µM] | . | -1%[11.4 µM] | 8%[11.4 µM] | .
Cc1cc(NC2CCCCC2)nc(N2CCOCC2)n1 | . | . | . | 17% | 4% | .
Cc1nc(NC2CCCCC2)c2nc(-c3ccccc3)n(CCN(C)C)c2n1 | . | -12% | . | ? | 10µM* | .
Cc1ccc2ccccc2c1[N+](=O)[O-] | . | . | . | ? | -56% | .
Cc1cccc(CNc2cc(-c3cccnc3)ncn2)c1 | . | -4% | . | 28% | 2% | 4%
O=S(=O)(Nc1ccc2c(c1)OCCO2)c1cccc2nsnc12 | . | 13% | 8.6* | 20%[11.4 µM] | 11% | 4%
O=c1cnc2cncnc2n1Cc1ccccc1Cl | . | 4% | . | 32µM* | 9%[0.457 µM] | 82%
CCC(C)(C(=O)NC1CCCC1)N(Cc1ccco1)C(=O)c1ccc2c(c1)OCO2 (centres undefined) | >77 | -16% | >57 | ? | 2.5µM* | 8%
CN=C(NC#N)NCCSC[C@H]1N=CN=C1C | . | 5%[20.5 µM] | . | ? | ? | -9%[17.1 µM]
CC1=C(C(=O)OCc2ccc3c(c2)OCO3)C(c2ccc(Cl)cc2)NC(=O)N1 (centres undefined) | . | 5% | . | 32µM* | 18% | 8%
O=C(CN1CCN(Cc2ccccc2)CC1)N1CCCc2c1c(=O)oc1ccc(O)cc21 | 14* | 22% | >57 | -21% | -15% | 29%
CC1=C(C(=O)OCc2ccccc2)C(c2ccccc2)NC(=O)N1CCCCCC(=O)O (centres undefined) | . | . | . | . | 28% | .
O=C(CN1C(=O)c2cccc3cccc1c23)Nc1cccnc1 | >77 | 5% | 10* | -2% | -7% | 1%
COc1ccc(CNc2ncncc2-c2ccccc2Cl)c(OC)c1 | . | 4% | . | ? | 32µM* | -3%
COc1ccc(-c2cc(-c3ccc(OC)cc3)[nH]n2)cc1 | >77 | 0% | 2.1* | -1% | 1% | 4%
Cc1cc2c(=O)n(Cc3ccco3)c(SCC(=O)N3CCCc4ccccc43)nc2s1 | >77 | -2% | >57 | ? | 32µM* | 46%
CCC(C)(C)NC(=O)C(c1ccccc1F)N(Cc1ccco1)C(=O)Cn1nnc2ccccc21 (centres undefined) | . | 2% | >57 | ? | 16µM* | .
COCCn1nnnc1C(c1ccc(Cl)cc1)N1CCSCC1 (centres undefined) | >77 | -3% | >57 | ? | 16µM* | 20%
CCCC(=O)N1CCc2cc(-c3nc(N)sc3C)ccc21 | ? | 1% | . | -60% | 1% | 29%
CC1=C(C(=O)OCCOC(C)C)C(c2cc3c(cc2Br)OCO3)C2=C(CCCC2=O)N1 (centres undefined) | 11* | -6% | >57 | -4% | -3% | 196%

Source: PubChem
